Calls of active or inactive are those of the source. Rule for the calls: active = hit-call score of the fitted dose curve at least 0.9, where 1 is the maximum; inactive = score below 0.9.
Assay: IUF_NPC2a_radial_glia_migration_120hr: Leibniz Research Institute for Environmental Medicine (IUF) 120-hour Neural Progenitor Cell Migration Assay for Radial Glia Migration (NPC2a) (AID 2284298)
Summary of the method: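 Exposure of 0.3 mm primary hNPC spheres runs day 0 to 120 h with a half-volume medium change at day 3. Fixed cells get Hoechst staining; high-content analysis of nuclear positions yields radial glia migration distance per well, compared against DMSO controls.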

| Compound | AC50 | outcome |
| --- | --- | --- |
| CC(C)(C)c1ccccc1OP(=O)(Oc1ccccc1)Oc1ccccc1 | 10 µM (active) |  |
| CCCCOCCOP(=O)(OCCOCCCC)OCCOCCCC |  | inactive |
| O=S1(=O)OCC2C(CO1)C1(Cl)C(Cl)=C(Cl)C2(Cl)C1(Cl)Cl (stereo unspecified) |  | inactive |
| CCCCC(CC)COP(=O)(Oc1ccccc1)Oc1ccccc1 (stereo unspecified) |  | inactive |
| CCOP(=S)(OCC)SCSCC |  | inactive |
| CCOc1ccc(C(C)(C)COCc2cccc(Oc3ccccc3)c2)cc1 |  | inactive |
| CO/N=C(/C(=O)OC)c1ccccc1COc1ccccc1C | 22.9 µM (active) |  |
| O=P(Oc1ccccc1)(Oc1ccccc1)Oc1ccccc1 | 11 µM (active) |  |
| O=C(O)C(F)(OC(F)(F)C(F)(F)C(F)(F)F)C(F)(F)F (stereo unspecified) |  | inactive |

Assay: IUF_NPC2a_radial_glia_migration_72hr: Leibniz Research Institute for Environmental Medicine (IUF) 72-hour Neural Progenitor Cell Migration Assay for Radial Glia Migration (NPC2a) (AID 2284299)
Summary of the method: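 Spheres of human primary neural progenitors migrate on poly-D-lysine/laminin under compound exposure at 37C, 5% CO2. The 72 h radial glia migration distance comes from brightfield images, measured manually.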

| Compound | outcome | AC50 |
| --- | --- | --- |
| CC(C)(C)c1ccccc1OP(=O)(Oc1ccccc1)Oc1ccccc1 | inactive |  |
| CCCCOCCOP(=O)(OCCOCCCC)OCCOCCCC | inactive |  |
| O=S1(=O)OCC2C(CO1)C1(Cl)C(Cl)=C(Cl)C2(Cl)C1(Cl)Cl (stereo unspecified) | inactive |  |
| CCCCC(CC)COP(=O)(Oc1ccccc1)Oc1ccccc1 (stereo unspecified) | inactive |  |
| CCOP(=S)(OCC)SCSCC | inactive |  |
| CCOc1ccc(C(C)(C)COCc2cccc(Oc3ccccc3)c2)cc1 | inactive |  |
| CO/N=C(/C(=O)OC)c1ccccc1COc1ccccc1C |  | 21 µM (active) |
| O=P(Oc1ccccc1)(Oc1ccccc1)Oc1ccccc1 | inactive |  |
| O=C(O)C(F)(OC(F)(F)C(F)(F)C(F)(F)F)C(F)(F)F (stereo unspecified) | inactive |  |

Assay: IUF_NPC2b_neuronal_migration_120hr: Leibniz Research Institute for Environmental Medicine (IUF) 120-hour Neural Progenitor Cell Migration Assay for Neuron Migration (NPC2b) (AID 2284300)
Summary of the method: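 Fetal human NPC spheres migrate on PDL/laminin during 120 h compound treatment; neuronal migration distance, glia-normalized, scored versus DMSO control.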

| Compound | outcome |
| --- | --- |
| CC(C)(C)c1ccccc1OP(=O)(Oc1ccccc1)Oc1ccccc1 | inactive |
| CCCCOCCOP(=O)(OCCOCCCC)OCCOCCCC | inactive |
| O=S1(=O)OCC2C(CO1)C1(Cl)C(Cl)=C(Cl)C2(Cl)C1(Cl)Cl (stereo unspecified) | inactive |
| CCCCC(CC)COP(=O)(Oc1ccccc1)Oc1ccccc1 (stereo unspecified) | inactive |
| CCOP(=S)(OCC)SCSCC | inactive |
| CCOc1ccc(C(C)(C)COCc2cccc(Oc3ccccc3)c2)cc1 | inactive |
| CO/N=C(/C(=O)OC)c1ccccc1COc1ccccc1C | inactive |
| O=P(Oc1ccccc1)(Oc1ccccc1)Oc1ccccc1 | inactive |
| O=C(O)C(F)(OC(F)(F)C(F)(F)C(F)(F)F)C(F)(F)F (stereo unspecified) | inactive |

Assay: IUF_NPC3_neuronal_differentiation_120hr: Leibniz Research Institute for Environmental Medicine (IUF) 120-hour Neuronal Differentiation Assay (NPC3) (AID 2284301)
Summary of the method: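 Neuronal differentiation of primary human neural progenitors measured by high-content imaging: percent TUBB3+ of Hoechst+ nuclei within migrated area at 120 h, seven-point serial dilution plus solvent control, gain or loss relative to DMSO.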

| Compound | outcome | AC50 |
| --- | --- | --- |
| CC(C)(C)c1ccccc1OP(=O)(Oc1ccccc1)Oc1ccccc1 | inactive |  |
| CCCCOCCOP(=O)(OCCOCCCC)OCCOCCCC | inactive |  |
| O=S1(=O)OCC2C(CO1)C1(Cl)C(Cl)=C(Cl)C2(Cl)C1(Cl)Cl (stereo unspecified) | inactive |  |
| CCCCC(CC)COP(=O)(Oc1ccccc1)Oc1ccccc1 (stereo unspecified) | inactive |  |
| CCOP(=S)(OCC)SCSCC | inactive |  |
| CCOc1ccc(C(C)(C)COCc2cccc(Oc3ccccc3)c2)cc1 | inactive |  |
| CO/N=C(/C(=O)OC)c1ccccc1COc1ccccc1C |  | 2.33 µM (active) |
| O=P(Oc1ccccc1)(Oc1ccccc1)Oc1ccccc1 | inactive |  |
| O=C(O)C(F)(OC(F)(F)C(F)(F)C(F)(F)F)C(F)(F)F (stereo unspecified) | inactive |  |

— PubChem BioAssay (EPA / NIEHS)
